NTR1 ag: agonists of human NTR1, primary screen, imaging, U2OS cells, beta-arrestin-GFP, high content; 330,000 compounds, 0.17% hits; activation, % at 20 µM; NTR1-U2OS beta-arrestin-GFP spot imaging, agonist mode; AID 493036, 2011; Neurotensin receptor type 1 (Homo sapiens), P30989;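 active = activation at or above 40% of the spot to cytoplasm intensity ratio, with at least 20 cells analyzed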;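 note: 0% = DMSO without peptide and 100% = 100 nM NTR1 peptide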
Target sequence (P30989 whole entry, looked up): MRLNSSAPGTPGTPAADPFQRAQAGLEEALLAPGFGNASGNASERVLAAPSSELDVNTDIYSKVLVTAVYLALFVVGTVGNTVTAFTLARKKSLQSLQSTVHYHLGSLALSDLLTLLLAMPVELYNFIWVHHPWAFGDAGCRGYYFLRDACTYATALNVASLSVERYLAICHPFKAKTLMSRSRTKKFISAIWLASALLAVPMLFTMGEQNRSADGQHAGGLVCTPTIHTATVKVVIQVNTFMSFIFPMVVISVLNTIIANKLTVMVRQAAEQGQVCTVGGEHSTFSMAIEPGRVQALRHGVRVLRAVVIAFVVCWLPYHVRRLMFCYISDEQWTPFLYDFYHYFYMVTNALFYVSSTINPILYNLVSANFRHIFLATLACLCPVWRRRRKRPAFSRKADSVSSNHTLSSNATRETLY
AI-2 QS mod: Vibrio harveyi AI-2 quorum sensing modulators, primary screen, JMH597 strain, luminescence/OD600 ratio; 300,000 compounds, 0.4% hits; activity change, % at 7.5 µM; Vibrio harveyi JMH597 AI-2 luminescence/OD600 ratio, 9 h; stronger effect = lower value; strain lacks LuxN and CqsS sensors; 0 = neutral-control median; in the data active = activity change below about -75%, passing the limit was not always enough;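 note: luminescence divided by OD600 gain over 9 h not by final OD600 alone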
NR3A LBD binder: binders of NR3A ligand-binding domain, primary screen, biophysical, differential scanning fluorimetry, uHTS; NR3A LBD differential scanning fluorimetry, Tm shift; 0% = protein alone, 100% = glycine-bound protein; Tm shift relative to glycine control, % at 25 µM; 340,000 compounds, 2.5% hits;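 active = melting temperature shift of at least 10% of the positive control shift, at one fixed dose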
Cardio protect: cardioprotection against H2O2-induced cell death, primary screen, uHTS, H9c2 cells, ATPLite luminescence | protection from H2O2 cell death, % at 20 µM | 360,000 compounds, 0.63% hits | H9c2 cardiomyocytes, H2O2 injury protection, 2 h;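 active = compounds giving at least 50% protection of heart cells from peroxide-induced death in the single-dose screen, raw or plate-pattern-corrected value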;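 note: 0% = DMSO wells with peroxide and 100% = DMSO wells without peroxide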
AHR activator: AHR activators, primary screen, cell-based, luminescence, luciferase reporter, human; AHR-responsive luciferase reporter cells; activation, % at 5 µM; 320,000 compounds, 2.5% hits; AID 2796, 2010; in the data active = activation above about 47%;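 note: 0% = vehicle wells and 100% = reference agonist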
Mot1-301 SUMO: yeast Mot1-301 growth rescue at high temperature, primary screen, SUMOylation pathway inhibitor project, S. cerevisiae, ATP luminescence, 38.5C; AID 2716, 2010; growth rescue, % at 18.8 µM; 320,000 compounds, 1% hits; S. cerevisiae Mot1-301 growth rescue; percent above DMSO median, 100 means doubled;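 active = every valid replicate shows activation above 250% relative to neutral control wells; inactive = the rest, any valid replicate at or below 250%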;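 note: OY570 slx delta 5 strain wells were the positive control but not used for scaling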
* marks the source's active call; other numbers are inactive results; . = not tested or not shown. Compounds with a hit are over-represented: about 6.2% of the library has one in this group of screens.

SMILES	NTR1 ag	AI-2 QS mod	NR3A LBD binder	Cardio protect	AHR activator	Mot1-301 SUMO
Cc1nc2cc(C(F)(F)F)ccc2n1CCNc1nc(-c2ccc([N+](=O)[O-])c(Cl)c2)cs1	23	7	25*	-16	-4	1
CN1CCN(C(=S)Nc2ccc(Cl)c(Cl)c2)CC1	0	-6	13*	0	2	21
O=C(Nc1ccc(F)cc1)c1cccnc1N1CCCCC1	1	24	0	2	3	-7
CCOc1ccc(C(=O)Nc2ccc(N3CCN(C)CC3)cc2)cc1Br	0	0	0	-11	57*	-2
CC(NCCN(C)C)C1CCC2C3CCc4cc(O)ccc4C3CCC12C (stereo not given)	.	.	-2	-18	.	.
O=C(Nc1ccccc1)Nc1ccc(Br)cc1F	3	12	12*	-24	10	1
Cc1nn(C)c(C(=O)Nc2ccc(Cl)c([N+](=O)[O-])c2)c1Cl	6	41	-1	-8	48*	24
Cc1cc(C)n(CCCNC(=O)C(C)(C)Oc2ccc(Cl)cc2)n1	2	.	0	-4	1	0
COc1ccccc1C(=O)c1nc2ccccc2n1C	0	3	2	2	62*	10
CC(Cc1ccccc1)NC(=O)CN1C(=O)c2ccccc2S1(=O)=O (stereo not given)	0	31	2	6	0	-5
CCOC(=O)C1=C(COC(=O)C2CC(=O)N(c3ccc(C)cc3)C2)NC(=O)NC1C (stereo not given)	1	8	0	-3	1	-6
CC(C)Oc1ncnc2c1[nH]c1ccccc12	1	20	0	-17	22	20
O=C(Nc1cccc(Br)c1)c1ccc2nc(N3C(=O)CCC3=O)sc2c1	6	9	14*	6	22	-9
COc1cc(C)c(CNc2cc(C)cc(C)c2)cc1C	0	16	20*	-9	7	-8
Cc1ccc(C=NNC(=O)C(=O)Nc2ccc(Cl)c([N+](=O)[O-])c2)cc1	.	.	.	-4	.	.
COc1ccc(S(=O)(=O)NCC2CCCO2)cc1NC(=O)c1ccccc1 (stereo not given)	0	19	10	-3	5	1
C=C(C)C(COc1c2occc2cc2ccc(=O)oc12)OC(C)(C)C(O)COc1c2occc2cc2ccc(=O)oc12 (stereo not given)	2	.	-2	28	78*	.
COc1ccc(NC(=O)Nc2cc3oc4ccccc4c3cc2OC)cc1	23	6	13*	9	74*	15
Cc1nc(-c2ccccc2)sc1C(=O)Nc1ccccc1F	0	19	3	-2	0	1
O=C(O)c1cnc(-c2ccccc2)nc1-c1ccccc1	-1	33	1	1	15	37
CCOC(=O)c1cc2c(OC)ccc(OC)c2n1CC(=O)c1ccccc1	4	10	-1	-3	4	0
CCOc1ncccc1C(=O)N(CC)CC(=O)NCc1ccc(Cl)cc1	-1	5	0	0	1	-12
Cc1cc(C)n(Cc2ccc(NC(=O)c3ccc(COc4ccccc4Br)cc3)cc2)n1	3	32	10*	-4	-12	-11
CC(C)N(CCCNC(=O)Cn1c(=O)c2cccn2c2ccccc21)Cc1ccccc1	1	7	1	17	2	3
NS(=O)(=O)c1ccc(N=Cc2c(O)n(-c3nccs3)c(=O)c3ccccc23)cc1	2	25	-3	52*	2	1
O=[N+]([O-])c1cccc(/C=N/N=C\c2ccccc2)c1	1	0	0	2	.	-3
OCCCNc1nc(-c2ccccc2)c2cc(Br)ccc2n1	4	18	0	-7	5	826*
Cc1nnc(N2C(=O)C(=O)/C(=C(/O)c3ccc4c(c3)OCCO4)C2c2ccc([N+](=O)[O-])cc2)s1 (stereo not given)	-1	34	.	6	-2	8
CCC1=C(OC(=O)c2ccccc2)C(C)(C)C(c2ccccc2)OC1=O (stereo not given)	2	21	14*	-30	-3	22
COc1ccccc1-n1c(=O)oc2ccc(Cl)cc2c1=O	2	.	0	-33	68*	-5

Assay outcomes from PubChem BioAssay.
